{"source": "PubChem BioAssay (EPA / NIEHS)", "note": "Records with an inconclusive call do not appear. Activity calls are given as the source filed them. How the source made its calls: active means hit-call score of the fitted dose curve at least 0.9, where 1 is the maximum; inconclusive means response in the unintended direction; inactive means score below 0.9.", "data": [{"target": "human Retinoid X Receptor beta (RXRb), RXRB (gene 6257) (UniProt P28702)", "sequence (P28702 whole entry, looked up, the tested form may be a part)": "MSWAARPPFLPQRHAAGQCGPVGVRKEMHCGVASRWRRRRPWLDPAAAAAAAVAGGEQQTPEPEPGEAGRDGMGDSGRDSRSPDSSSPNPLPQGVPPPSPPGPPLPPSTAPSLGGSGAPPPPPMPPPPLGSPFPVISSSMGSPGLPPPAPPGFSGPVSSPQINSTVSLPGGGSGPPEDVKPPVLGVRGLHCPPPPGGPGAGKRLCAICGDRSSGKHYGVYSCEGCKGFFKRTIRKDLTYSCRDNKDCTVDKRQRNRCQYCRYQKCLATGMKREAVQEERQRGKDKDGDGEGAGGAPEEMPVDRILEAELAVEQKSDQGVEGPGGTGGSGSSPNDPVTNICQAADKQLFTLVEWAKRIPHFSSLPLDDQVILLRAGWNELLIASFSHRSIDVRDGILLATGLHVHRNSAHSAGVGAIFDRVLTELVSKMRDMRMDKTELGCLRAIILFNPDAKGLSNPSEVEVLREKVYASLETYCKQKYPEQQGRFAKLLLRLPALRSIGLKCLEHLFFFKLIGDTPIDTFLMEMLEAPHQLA", "assay": "ATG_RXRb_TRANS: Attagene TRANS-FACTORIAL HepG2 Assay for human Retinoid X Receptor beta (RXRb) (AID 2283013)", "in_short": "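After a 24 h incubation with test chemical, transfected HepG2 cells carrying NR-Gal4 fusions and GAL4-UAS reporter transcription units yield RNA whose reporter cDNA is FAM-labelled, HpaI-cut and sized by capillary electrophoresis; increases over DMSO are scored.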", "values": [{"smiles": "CC1=CC[C@H](C(C)C)C=C1", "AC50": "40.2 µM (active)"}, {"smiles": "CCCc1ccc(OC)cc1", "outcome": "inactive"}, {"smiles": "CCCCCC/C=C\\CCCCCCCC(=O)O", "AC50": "77 µM (active)"}, {"smiles": "Cc1ccc(N/N=c2\\c(=O)cc/c(=N/Nc3ccc(S(=O)(=O)O)cc3)c2=O)c(C)c1", "outcome": "inactive"}, {"smiles": "Cc1cc(O)c(Cl)c(C)c1Cl", "outcome": "inactive"}, {"smiles": "CCCOC(=O)CCCCC(=O)OCCC", "outcome": "inactive"}, {"smiles": "OC1CCCCCCCCCCC1", "AC50": "44.6 µM (active)"}, {"smiles": "COC=O", "outcome": "inactive"}, {"smiles": "C[C@]12CCC(=O)C=C1CC[C@@H]1[C@@H]2C(=O)C[C@@]2(C)[C@H]1CC[C@]2(O)C(=O)CO", "outcome": "inactive"}, {"smiles": "C=C1[C@H]2CC[C@@H]3[C@H]2C(C)(C)CCC[C@]13C", "outcome": "inactive"}, {"smiles": "Cn1c(=O)[nH]c2ncn(C)c2c1=O", "outcome": "inactive"}, {"smiles": "Nc1ccc(Cl)cc1Cl", "outcome": "inactive"}, {"smiles": "CCC(=O)Oc1ccc(/C(CC)=C(\\CC)c2ccc(OC(=O)CC)cc2)cc1", "AC50": "2.92 µM (active)"}, {"smiles": "C=C(C)[C@H]1CC=C(C)CC1", "outcome": "inactive"}, {"smiles": "CCCCCC/C=C/C=O", "outcome": "inactive"}, {"smiles": "CC(=O)NS(=O)(=O)c1ccc(N)cc1", "outcome": "inactive"}, {"smiles": "CC(C)CCCCCOC(=O)CCS", "outcome": "inactive"}, {"smiles": "FC(F)(F)C(=NOCC1OCCO1)c1ccc(Cl)cc1", "AC50": "20.4 µM (active)"}, {"smiles": "O=C(OCC1CCC2OC2C1)C1CCC2OC2C1", "note": "(stereo not given)", "outcome": "inactive"}, {"smiles": "CCCCCCCCCCCCCCCC(=O)OCC", "outcome": "inactive"}, {"smiles": "NC(=O)C1CO1", "note": "(stereo not given)", "outcome": "inactive"}, {"smiles": "CCN(CCO)c1cccc(C)c1", "outcome": "inactive"}, {"smiles": "CCOC(=O)c1ccc(N(C)C)cc1", "outcome": "inactive"}, {"smiles": "O=S(=O)(O)c1ccc2cc(O)c(S(=O)(=O)O)cc2c1", "outcome": "inactive"}, {"smiles": "C(=CC=Nc1ccccc1)C=CNc1ccccc1", "outcome": "inactive"}, {"smiles": "COc1cc(NC(=O)CC(C)=O)c(OC)cc1Cl", "outcome": "inactive"}, {"smiles": "O=C(O)c1cc2ccccc2nc1C(=O)O", "outcome": "inactive"}, {"smiles": "Cc1cnc(NC(=O)C2=C(O)c3ccccc3S(=O)(=O)N2C)s1", "outcome": "inactive"}, {"smiles": "O=C1C(N(CO)C(=O)NCO)N(CO)C(=O)N1CO", "note": "(stereo not given)", "outcome": "inactive"}, {"smiles": "COc1ccc(-c2coc3cc(O)ccc3c2=O)cc1", "outcome": "inactive"}, {"smiles": "O=C1CCCCCCCCCCC(=O)OCCO1", "outcome": "inactive"}, {"smiles": "N#CCc1ccc(Cl)cc1Cl", "outcome": "inactive"}, {"smiles": "COC(=O)c1ccccc1OC", "outcome": "inactive"}, {"smiles": "CC(C)c1ccc2c(C(C)C)cc(C(C)C)c(S(=O)(=O)O)c2c1", "AC50": "18.2 µM (active)"}, {"smiles": "COCCCOCCCOC", "outcome": "inactive"}]}]}
